Sampled rows, rich in hits. Any-hit rate of the full collection: about 4.1%.
DAX1 inh-1 – blocks DAX1 repression of SF-1 activated StAR promoter; HEK293T StAR-luciferase reporter, SF-1/DAX-1 repression relief; inhibition, % at 6.8 µM; 1.1% of 370,000 active; AID 652010;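 active means inhibition above the mean over all tested compounds plus 3 SD, cut at about 3.6% in these data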;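 further: 0% = DAX-1 cells with DMSO and 100% = cells lacking DAX-1 with DMSO; higher inhibition means more luminescence from relief of DAX-1 repression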
DAX1 inh-2 – inhibitors of human orphan nuclear receptor DAX1 (NR0B1); inhibition, % at 6.75 µM; 0.99% of 340,000 active; P51843; HEK293 Gal4-DAX1 luciferase reporter, luminescence;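 active means inhibition above the mean over all tested compounds plus 3 SD, cut at about 4.2% in these data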;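 further: 0% = DAX1-transfected cells with DMSO and 100% = empty-vector control cells with DMSO; inhibition shows as a rise in luminescence from relieved DAX1 repression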
Target sequence (P51843 207-470 limits assumed): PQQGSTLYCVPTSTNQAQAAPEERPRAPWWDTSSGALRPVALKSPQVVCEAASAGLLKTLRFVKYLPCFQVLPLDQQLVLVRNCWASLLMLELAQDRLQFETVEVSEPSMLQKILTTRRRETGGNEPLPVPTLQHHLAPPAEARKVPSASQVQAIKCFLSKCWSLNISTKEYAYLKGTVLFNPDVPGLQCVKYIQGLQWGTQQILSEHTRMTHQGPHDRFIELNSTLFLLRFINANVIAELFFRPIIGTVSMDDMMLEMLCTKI
hcDAF12 agonist – activators of H. contortus DAF-12 nuclear receptor. activation, % at 6.8 µM. AID 652067. HEK293 hcDAF-12 lit1-tk-luc reporter, luminescence; 0% DMSO, 100% Δ7-dafachronic acid. 1.4% of 370,000 active;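 active means activation above the mean of all tested compounds plus 3 SD, cut at about 5.5% in these data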;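 further: 100% = response to 3 µM Δ7-dafachronic acid high control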
ssDAF12 agonist – S. stercoralis DAF-12 activation, primary screen. HEK293 ssDAF-12/GRIP1 lit1-tk-luc reporter, luminescence; % of 3 µM dafachronic acid response. activation, % at 6.8 µM. 1% of 370,000 active. AID 652126;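 active means activation above the mean over all tested compounds plus 3 SD, cut at about 0.9% in these data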;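 further: 0% = DMSO-only wells and 100% = 3 µM delta7-dafachronic acid wells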
hgDAF12 agonist – activates the H. glycines DAF-12 receptor ligand-binding domain. HEK293 GAL4-hgDAF12 UAS-luciferase reporter, agonist luminescence; normalized to butyrate control. activation, % at 6.8 µM. 1.8% of 370,000 active. AID 687014;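 active means activation above a cutoff set at the mean of all screened compounds plus 3 SD, cut at about 10% in these data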;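 further: 0% = DMSO wells and 100% = sodium butyrate wells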
Numbers without * were called inactive; . = not tested or not shown.

SMILES	DAX1 inh-1	DAX1 inh-2	hcDAF12 agonist	ssDAF12 agonist	hgDAF12 agonist
O=C(NCc1ccccc1Cl)c1cc2ccccc2oc1=O	0	1	0	-1	1
COC(=O)/C(=C/c1cn(C(C)=O)c2ccccc12)[N+](=O)[O-]	0	.	5.7*	0	4
Cc1ccc2oc(=O)c3cc(C(=O)NCc4ccco4)sc3c2c1	-1	6.1*	2	-2	-2
COCCOc1ccc(C(F)(F)F)cc1NC(=O)CN1C(=O)NC(C)(c2ccc3c(c2)OCO3)C1=O (stereo not drawn)	-1	7.6*	-2	-1	-4
Cc1cc2nc(-c3cccc(Br)c3)c(Cc3cccc(Cl)c3)n2c(C)c1Br	1	.	2	-1	0
Cc1c(/C=C/C(=O)c2ccccc2)cnn1C	0	4	1	-1	5
Cc1ccccc1N=C(c1ccccc1)C1C(=O)c2ccccc2C1=O	-2	.	-1	-1	0
Cc1ccsc1C1Nc2ccccc2-c2nc3ccccc3n21 (stereo not drawn)	2	1	2	0	11*
CCN(c1ccccc1)S(=O)(=O)c1ccc(Cl)c(NC(=O)CSc2nc(N)cc(=O)[nH]2)c1	-1	1	1	-1	-4
O=[N+]([O-])c1ccc(O)c(/C=N/n2cnnc2)c1	1	5.1*	-1	-1	0
CC(C)C(NC(=O)CN1C(=O)c2ccccc2S1(=O)=O)C(C)C	0	5.0*	-1	-1	2
CC(=O)Nc1ccc(O)cc1	1	5.8*	-2	-1	0
Cc1ccc(-c2csc(NC(=O)c3ccco3)n2)cc1C	0	4.3*	4	0	10
Cc1cc(C)n2c(Nc3ccc4c(c3)OCCO4)c(-c3ccc(F)cc3)nc2n1	4.3*	.	3	0	6
O=C(/C=C/c1ccco1)Nc1cc(Cl)ccc1C(=O)O	0	-1	-1	-1	1
COc1ccc(-c2cc(NC(=O)Cc3c(C)[nH]c4ccccc34)ccc2Nc2cccnc2)cc1OC	0	.	2	-1	6
COC(=O)C1CCN(C2CN(Cc3ccc([N+](=O)[O-])cc3)S(=O)(=O)C2)CC1 (stereo not drawn)	-1	.	-1	-1	-2
O=C(/C=C(\Nc1cccc(Cl)c1F)c1ccccc1)c1ccccc1	0	.	0	-1	5
Cc1ccc(/C=N/NC(=O)c2ccc(Br)o2)s1	2	2	4	-1	8
COC(=O)c1c(-c2ccccc2)csc1NC1=NS(=O)(=O)c2ccccc21	3.8*	2	2	0	10
O=C(NCCCc1ccccc1)c1ccccc1	1	0	3	0	7
COc1ccc(C(=O)c2[nH]c(N)c(C(=O)NCCc3c[nH]c4ccccc34)c2-c2ccc(Cl)cc2)cc1	2	.	3	1.9*	0
COc1ccc(S(=O)(=O)N2CCOCC2)cc1NC(=O)CCNC(=O)c1ccc([N+](=O)[O-])cc1	-8	-2	-4	-2	-7
COc1ccccc1OCC(=O)Nc1ccccn1	3	2	5	0	13*
O=C(c1cccnc1)N(Cc1ccccc1)C(c1ccccc1)c1nc2ccccc2[nH]1 (stereo not drawn)	1	.	3	0	7
SMILES	DAX1 inh-1	DAX1 inh-2	hcDAF12 agonist	ssDAF12 agonist	hgDAF12 agonist
O=C(CN1C(=O)c2ccccc2S1(=O)=O)NCc1c(F)cccc1F	0	4.9*	0	-1	1
CCOc1ccc2nc(SCc3ccc(F)cc3)sc2c1	0	0	0	-1	3
Cc1ccc(NC(=O)CCSc2ccccn2)cc1	4.4*	4.2*	2	0	11*
CC(=O)c1ccc(Nc2ccc(-c3ccccc3C)nn2)cc1	2	2	1	0	11*
CN1CCN(c2ccccc2NC(=S)NC(=O)c2cc3ccccc3o2)CC1	0	0	-1	-1	0
COc1ccc(C2c3ccc4ccccc4c3Oc3ncn(CCCO)c(=N)c32)cc1OC (stereo not drawn)	0	4.8*	-3	-1	-2
NS(=O)(=O)c1cc(Br)c2c(c1)S(=O)(=O)NCN2	-1	0	-1	0	-2
Cc1ccc2cccc(NC(=S)NC(=O)c3ccccc3)c2n1	0	-1	5.7*	1.0*	2
O=C(NCC1CCCO1)/C(=C/c1ccccc1)NC(=O)c1ccccc1 (stereo not drawn)	0	-2	0	-1	4
CCc1nnc(NC(=O)c2ccc(OC)cc2)s1	3	2	2	-1	11*
Cc1ccc(C2=CC(c3cccs3)n3nnnc3N2)cc1 (stereo not drawn)	0	1	4	1.0*	2
N#Cc1c(Cl)c(Cl)c2nnc(-c3ccc(Br)cc3)n2c1Cl	-1	.	3	1.2*	2
O=C(CSc1nccc(=O)[nH]1)Nc1ccc(N2CCOCC2)cc1	-4	-1	0	-1	2
CCNC(=O)N1CCN(c2ccc(N3CCN(Cc4ccccc4)[C@H](C)C3)c(C)c2)[C@H](C)C1	-1	.	-2	-2	-3
CCN(C[C@H]1N[C@@](CC)(C(=O)OC)[C@H]2C(=O)N(Cc3ccccc3)C(=O)[C@@H]12)C(=O)c1ccc(C(C)(C)C)cc1	0	-1	-2	0	-1
COc1ccc2c(c1)CCCN2C(=O)C1CCCN(S(=O)(=O)c2c(C(C)C)cc(C(C)C)cc2C(C)C)C1 (stereo not drawn)	0	.	0	-1	-3
COC(=O)[C@]12C[C@H](CC(=O)N3CCC(c4ccccc4)CC3)C(=O)N(CCc3ccc(OC)c(OC)c3)C1=C[C@H](C(C)(C)C)O[C@@H]2C	-1	.	0	-1	-1
O=C(NCc1cccs1)c1nc(-c2cccs2)no1	1	4.3*	1	-1	2
O=C(C[C@@H]1C[C@@H]2c3cc(NS(=O)(=O)c4ccc(F)cc4)ccc3O[C@@H]2[C@@H](CO)O1)NC1CCCCC1	-1	2	-3	-2	1
Cc1onc(C(=O)N2CCN(C(c3ccc(F)cc3)c3ccc(F)cc3)CC2)c1[N+](=O)[O-]	.	.	0	-2	-7
CCOC(=O)c1cc2c(s1)-c1ccccc1CC2	2	2	6.4*	1	5
COc1cccc(C2c3[nH]c4ccccc4c3C[C@H]3C(=O)N(C4CC4)CC(=O)N23)c1 (stereo partly drawn)	0	0	1	0	-2
O=C(c1cccs1)N1CCCc2ccccc21	0	-1	0	-2	0
O=C(OCC(=O)c1c[nH]c2ccccc12)c1cccc([N+](=O)[O-])c1	0	0	3	1.8*	6

Screening data: PubChem BioAssay, The Scripps Research Institute Molecular Screening Center
